# Source: PubChem BioAssay (several laboratories)
# tim10-1 inh = tim10-1 yeast growth inhibition; S. cerevisiae tim10-1 ts strain growth, BacTiter-Glo, 24 h; inhibition, % at 20 µM; actives 2.2% (n = 330,000); AID 463190;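 active = inhibition of at least 40%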;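 also: mutant grown at 25 °C; 0% = DMSO wells with yeast and 100% = wells holding no yeast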
# SKKanGAS inh = SKKanGAS growth inhibition; S. pyogenes SKKanGAS, kanamycin growth, BacTiter-Glo, 6 h; inhibition, % at 7.5 µM; actives 1.3% (n = 300,000); AID 1662;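 active = mean replicate score, as percent of positive control median, at least 50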;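 also: strain carries kanamycin resistance gene driven by streptokinase promoter and grows in 40 µg/ml kanamycin; loss of luminescence reflects streptokinase promoter inhibition or plain growth inhibition; 0% = median of DMSO wells and 100% = positive control at its reference dose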
# NLRP3 yeast inh = blocks the NALP3 inflammasome reconstituted in yeast. actives 0.39% (n = 330,000). inhibition, % at 10 µM. Yeast reconstituted NLRP3/ASC/caspase-1, beta-gal luminescence, 24 h;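 active = inhibition of 50% or more; inactive = inhibition below 50%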;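 also: plate controls were induced DMSO wells for no effect and uninduced yeast grown without galactose for full effect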
# PfHsp90 set2 = growth inhibition of yeast expressing Plasmodium Hsp90; actives 0.32% (n = 310,000); AID 504621; inhibition, % at 9.4 µM; S. cerevisiae expressing PfHsp90, BacTiter-Glo ATP, 48 h; yeast lacking PDR1 and PDR3 efflux regulators;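 active = every replicate shows inhibition above about 80%, whatever the replicate mean, limit read from the data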;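 also: 0% = DMSO neutral controls and 100% = 20 µM radicicol positive controls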
# TIM10 inh = TIM10 yeast growth inhibition. actives 1.4% (n = 330,000). S. cerevisiae TIM10 strain growth, BacTiter-Glo luminescence, 24 h. AID 463195. inhibition, % at 10 µM;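 active = inhibition of 40% or more at the single tested concentration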;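 also: wild-type TIM10 isogenic control strain grown at permissive 25 °C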
# tim23-1 inh = inhibits growth of tim23-1 mutant yeast. S. cerevisiae tim23-1 growth, BacTiter-Glo luminescence, 24 h. inhibition, % at 20 µM. actives 1.3% (n = 330,000). AID 463212;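 active = growth inhibition of the mutant yeast at or above 50%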;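 also: temperature-sensitive mutant grown at 25 °C; plate controls were DMSO-treated mutant yeast for no effect and medium wells lacking yeast for full effect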
# tim10-1 confirm = tim10-1 yeast growth inhibition, confirmed; shares compounds with tim10-1 inh; S. cerevisiae tim10-1 ts strain growth, BacTiter-Glo, 24 h; actives 56% (n = 7,400); inhibition, % at 20 µM;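 active = inhibition of yeast growth at or above a set limit in either of two repeat tests at 20 µM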;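 also: tim10-1 mutant grown at permissive 25 °C to find synthetic lethal compounds; 0% = DMSO yeast wells and 100% = medium wells without yeast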
# tim10 confirm = TIM10 yeast growth inhibition, confirmed | shares compounds with TIM10 inh | S. cerevisiae tim10 strain growth, BacTiter-Glo luminescence, 24 h | inhibition, % at 10 µM | actives 63% (n = 4,600) | AID 463215;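 active = inhibition of yeast growth at or above a set limit in either of two replicates at 10 µM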;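 also: this counterscreen used the strain with wild-type TIM10; 0% = yeast with DMSO and 100% = medium wells lacking yeast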
# tim23-1 conf = tim23-1 yeast growth inhibition, confirmed. shares compounds with tim23-1 inh. S. cerevisiae tim23-1 growth, BacTiter-Glo luminescence, 24 h. inhibition, % at 20 µM. actives 83% (n = 4,400). AID 463218;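 active = inhibition above about 39% in either of two replicate wells at 20 µM, limit read from the data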;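 also: temperature-sensitive tim23-1 mutant grown at 25 °C; 0% = DMSO wells with yeast and 100% = medium wells without yeast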
# Numbers without * were called inactive; x = no result given. In the library only some 4.6% were active in any assay of this set; here they are far more common.
SMILES,tim10-1 inh,SKKanGAS inh,NLRP3 yeast inh,PfHsp90 set2,TIM10 inh,tim23-1 inh,tim10-1 confirm,tim10 confirm,tim23-1 conf
O=C(NC(=S)Nc1ccccc1N1CCCC1)c1ccccc1Br,41.1*,80.8*,17.7,-6.2,39.0,61.3*,7.8,x,42.8*
CCOC(=O)CC1=NN(c2ccccc2)C(=O)/C1=C\c1ccc(N(C)C)cc1,43.2*,-1.5,17.8,2.6,51.2*,51.5*,42.8*,53.4*,53.1*
Cc1ccc(-n2ncc3c(SCc4cccc(C)c4)ncnc32)cc1,4.3,1.3,13.6,12.0,-5.6,0.5,x,x,x
COc1ccc(-c2ccc(C(c3c(C)[nH][nH]c3=O)c3c(C)[nH][nH]c3=O)o2)c([N+](=O)[O-])c1,11.5,x,7.1,14.9,10.2,30.7,x,x,x
COc1cc2nc(SCc3ccc(Cl)cc3Cl)n(Cc3cccs3)c(=N)c2cc1OC,22.9,4.2,10.3,20.9,27.8,16.2,x,x,x
Cc1ccc(OCC(=O)N/N=C/c2ccc([N+](=O)[O-])o2)cc1,43.7*,-7.3,14.6,6.3,46.8*,50.9*,47.3*,50.1*,-10.9
COc1ccc(C2/C=C\CN(C(=O)Nc3ccc(C(F)(F)F)cc3)CC(=O)N2Cc2ccc(F)cc2)cc1 (stereo unspecified),49.5*,44.5,19.7,8.7,47.3*,53.4*,38.4*,27.0,47.8*
CCCCCCCCC/C(=N\O)c1ccccn1,48.0*,97.0*,46.2,111.2*,71.5*,65.2*,16.9,-3.0,70.2*
Cc1ccc(Cl)cc1NC(=S)NN,24.8,20.0,9.3,-18.0,9.1,11.6,x,x,x
CNNC(=S)Nc1cccc(C(F)(F)F)c1,-5.9,-4.2,8.4,x,1.9,5.4,x,x,x
CC(=O)c1cc(CC(=O)N2CCc3c([nH]c4ccccc34)C2c2ccccn2)cs1 (stereo unspecified),-9.4,-6.4,9.2,-28.6,-12.0,1.5,x,x,x
Cc1ccc(NC(=O)CCCc2ccccc2)c([N+](=O)[O-])c1,-9.4,6.0,27.1,-12.1,-17.7,16.4,x,x,x
O=C(Nc1nnc(CCc2ccccc2)s1)c1ccccc1F,-17.7,-3.8,39.8,25.0,-15.3,17.9,x,x,x
O=C(c1ccccc1)n1c(=O)c(F)cn(COCCBr)c1=O,11.4,2.3,11.9,10.5,4.9,17.4,x,x,x
COc1ccccc1C#Cc1ccc2c(=O)c3ccccc3n(C)c2c1,25.3,5.5,11.0,x,-8.3,1.6,x,x,x
O=C(O)CCN1C(=O)S/C(=C\c2cccnc2)C1=O,-1.5,-11.1,1.7,-12.8,-4.9,10.5,x,x,x
O=C1c2cccc3c([N+](=O)[O-])ccc(c23)C(=O)N1c1ccccn1,93.8*,4.1,6.9,13.1,77.3*,79.5*,89.5*,-7.6,76.8*
O=C(C1CCCN(CCCc2ccccc2)C1)N1CCCCC1 (stereo unspecified),6.9,3.0,0.6,-23.9,-7.0,2.8,x,x,x
CNCc1ccccc1Sc1cc(O)ccc1O,50.9*,x,17.9,-3.3,35.8,60.1*,46.6*,x,55.8*
COc1ccc2sc3ccccc3c(=O)c2c1OC,40.8*,-2.8,20.2,4.7,52.3*,57.7*,56.8*,50.2*,64.1*
O=C(NNC(=S)NC(=O)c1ccccc1[N+](=O)[O-])c1ccccc1O,22.1,0.0,17.5,24.2,7.2,6.0,x,x,x
O=c1c2ccccc2c(-c2ccc(O)cc2)nn1-c1cccc(C(F)(F)F)c1,42.4*,-13.0,6.5,8.3,53.0*,56.9*,36.1*,-6.4,55.5*
OCC(O)/C=N/Nc1nc(Nc2ccccc2)nc(Nc2ccccc2)n1 (stereo unspecified),49.8*,16.7,28.7,-11.3,45.5*,53.9*,27.6,45.4*,48.0*
Cc1occc1C(=O)N/N=C/c1ccc(-c2ccccc2)cc1,58.7*,55.2*,17.6,-113.1,42.6*,63.4*,56.4*,41.0*,56.9*
COc1ccc(/C(N)=N/OC(=O)c2ccc3c(c2)OCO3)cc1OC,69.1*,-4.4,10.2,6.8,47.0*,59.5*,75.0*,46.1*,56.1*
SMILES,tim10-1 inh,SKKanGAS inh,NLRP3 yeast inh,PfHsp90 set2,TIM10 inh,tim23-1 inh,tim10-1 confirm,tim10 confirm,tim23-1 conf
CCN(Cc1ccccc1)C(=O)C(=O)c1cn(CC(=O)N2CCCC2)c2ccccc12,17.1,9.3,-7.9,-1.6,13.5,17.2,x,x,x
Cc1ccc(/C(C#N)=C\c2ccc(N3CCOCC3)o2)cc1,36.1,-10.3,41.6,-30.4,14.2,41.6,x,x,x
Clc1cccc(Cl)c1Cn1cnc2c(N3CCCCCC3)ncnc21,44.0*,21.5,7.0,-2.4,41.1*,50.1*,29.3,27.6*,47.2*
CCSc1nc2ccccc2n1C(=O)/C=C/c1ccc(OC)c(OC)c1,57.8*,-12.3,23.0,13.8,39.3,50.8*,44.3*,x,54.4*
CCOc1ccccc1NC(=S)NC1CC2CCC1C2 (stereo unspecified),36.7,-4.5,13.3,-2.1,15.8,33.3,x,x,x
O=C(NC(=S)N(CCc1ccccc1)CCc1ccccc1)c1ccco1,49.2*,81.8*,8.3,-59.2,42.5*,51.4*,44.0*,-9.6,50.8*
Fc1ccc(CNc2nc(-c3cccnc3)nc3ccccc23)cc1,28.3,2.0,9.2,-3.5,-4.8,33.0,x,x,x
Cc1c(NS(=O)(=O)c2cc(C(=O)NCCN(C)C)ccc2Cl)c(=O)n(-c2ccccc2)n1C,-17.0,3.6,10.9,-13.7,7.5,11.7,x,x,x
COc1ccc(CN2C(=O)[C@H]3Cc4c([nH]c5ccccc45)C(C)(C)N3C2=O)cc1,48.5*,26.7,6.9,-13.7,41.3*,51.5*,39.3*,36.5*,46.9*
CC(C)n1ncc2c(C(=O)NCC(=O)Nc3ccccc3Br)cc(C3CC3)nc21,42.1*,x,21.5,-0.4,7.8,52.8*,25.6,x,44.5*
O=C(Cc1ccc(F)cc1)c1ccc(O)cc1O,44.0*,0.1,5.2,17.8,36.7,54.8*,34.8*,x,44.2*
Cc1ccc(S(=O)(=O)CC#CCOC(=O)c2ccc([N+](=O)[O-])cc2)cc1,59.5*,3.9,-16.4,x,30.0,76.1*,47.2*,x,80.6*
Cc1nc2ccccn2c1C(=O)N/N=C/c1cc(C)n(-c2ccc(Br)cc2)c1C,43.9*,22.9,-2.5,11.5,30.6,59.9*,22.4,x,41.2*
Nc1ccccc1C#Cc1ccc2[nH]ccc2c1,43.6*,4.1,25.2,0.2,25.4,62.7*,6.7,x,52.9*
NNC(=O)c1cccc(COc2cccc(Br)c2)c1,45.0*,-6.4,6.8,21.6,36.1,51.0*,29.1,x,17.7
COC(=O)CCn1c(C)cc(C(=O)COc2ccccc2C(N)=O)c1C,9.4,-8.8,-2.2,-9.0,7.6,-15.1,x,x,x
COc1ccc(OCc2nnc(SC(C)C(=O)Nc3nccs3)n2-c2ccccc2)cc1 (stereo unspecified),11.9,3.0,20.0,22.6,14.1,27.0,x,x,x
